Most compounds without a hit are left out; they make up all but 6.8% or so of the library.
Pf Dd2 growth: blocks growth of Plasmodium falciparum Dd2 parasites; actives 2.3% (n = 94,000); activity change, % at 10 µM; P. falciparum Dd2 growth, SYBR Green, 72 h; hits give low values; AID 1159554; in the data active = activity change below about -80%
Tcruzi prolif: T. cruzi proliferation inhibition | T. cruzi beta-gal in NIH3T3, GalScreen luminescence, 90 h | inhibition, % at 8.34 µM | actives 5.9% (n = 77,000);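 active = mean inhibition above about 93%, with at least 55% of replicates each passing it, limit read from the data, passing the limit was not always enough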
C diff growth: inhibitors of Clostridium difficile growth; growth activity, negative = inhibition, % at 16 µg/mL (by protocol); actives 0.25% (n = 86,000); Clostridium difficile clinical isolate growth, OD600, 24 h; hits give low values;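 active = mean growth activity at or below -80% and every replicate also at or below -80%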
Each line names hits and unclear results; the compound was inactive in the other large screens; ! = not confirmed by another sample.

COc1ccc2c3c([nH]c2c1)[C@H](CO)N(C(=O)c1ccncc1)CC31CCN(C(=O)NC(C)C)CC1	none (no result: Tcruzi prolif)
C[C@@H]1CN([C@@H](C)CO)C(=O)c2cc(NC(=O)c3ccccc3)ccc2O[C@@H](C)CCCCO[C@@H]1CN(C)S(=O)(=O)c1ccc(F)cc1	Pf Dd2 growth -81 (no result: Tcruzi prolif)
C[C@@H]1CN([C@H](C)CO)C(=O)c2cc(NC(=O)Nc3cccc4ccccc34)ccc2O[C@@H]1CN(C)Cc1ccc(C(=O)O)cc1	none (no result: Tcruzi prolif)
COCC(=O)N1C[C@@H](C)[C@@H](OC)CN(C)C(=O)c2cc(NC(=O)c3cnccn3)ccc2OC[C@H]1C	none (no result: C diff growth)
COc1ccc(-c2ccc(C3[C@H]4CNC[C@@H]3N4Cc3nccs3)cc2)cc1 (stereo partly drawn)	none (no result: Tcruzi prolif)
Cc1ccc(S(=O)(=O)N(C)C[C@H]2OCc3ccccc3-c3c(n(C)c4ccccc34)C(=O)N([C@H](C)CO)C[C@@H]2C)cc1	Pf Dd2 growth -88 (no result: C diff growth)
C[C@H]1CN([C@@H](C)CO)C(=O)c2c(c3ccccc3n2C)-c2ccccc2CO[C@H]1CN(C)S(=O)(=O)c1ccccc1	Pf Dd2 growth -84 (no result: C diff growth)
C[C@H](CO)N1C[C@H](C)[C@H](CN(C)Cc2cccnc2)Oc2cc(C3=CCCC3)ccc2S1(=O)=O	none
CC(C)CC#Cc1ccc2c(c1)O[C@H](CN(C)C(=O)Nc1ccccc1F)[C@H](C)CN([C@@H](C)CO)S2(=O)=O	none
CN(C)C(=O)c1cccc(-c2ccc([C@@H]3[C@@H](C#N)N(C(=O)C4CCC4)[C@H]3CO)cc2)c1	none
CN(C)C(=O)C[C@H]1C[C@@H]2c3cc(NS(=O)(=O)c4ccc(F)cc4)ccc3O[C@@H]2[C@H](CO)O1	none
C[C@@H]1CN([C@@H](C)CO)C(=O)c2cc(NS(=O)(=O)c3ccc(F)cc3)ccc2O[C@H]1CN(C)Cc1ccc(C(=O)Nc2ccccc2N)cc1	Pf Dd2 growth -85 (no result: Tcruzi prolif)
COc1ccc2c3c([nH]c2c1)[C@@H](CO)N(Cc1ccncc1)CC31CCN(C(=O)CN(C)C)CC1	none (no result: Tcruzi prolif)
C[C@@H]1CCCCO[C@H](CN(C)C(=O)CCC(F)(F)F)[C@@H](C)CN([C@H](C)CO)C(=O)c2cc(NC(=O)Nc3ccc4c(c3)OCO4)ccc2O1	Pf Dd2 growth -83
COc1ccc(NC(=O)N2CC[C@@H]3[C@H]2c2cc(Br)ccc2N(C)[C@@H]3CO)cc1	C diff growth -100
COc1ccc(CCN2C(=O)[C@@]3(Cc4ccccc42)c2ccccc2C(=O)N(C2CCCCC2)[C@H]3c2ccc(CO)cc2)cc1	none (no result: Pf Dd2 growth, Tcruzi prolif)
C[C@@H]1CN([C@@H](C)CO)C(=O)c2cc(NC(=O)Cn3cnnn3)ccc2O[C@H]1CN(C)Cc1ccccc1	none
CO[C@H]1CN(C)C(=O)c2cc(NS(C)(=O)=O)ccc2OC[C@H](C)N(Cc2cncnc2)C[C@@H]1C	none (no result: C diff growth)
COc1ccccc1-c1ccc([C@H]2[C@H](C#N)N(C(=O)C3CCC3)[C@H]2CO)cc1	none
COc1cccc(NC(=O)N2[C@H](CO)[C@H](c3ccccc3)[C@H]2CNCC(C)C)c1	Pf Dd2 growth -82
COc1ccc(NC(=O)Nc2ccc3c(c2)C(=O)N([C@H](C)CO)C[C@@H](C)[C@@H](CN(C)C(=O)Nc2ccc4c(c2)OCO4)OCCCC[C@@H](C)O3)cc1	Pf Dd2 growth -90
CCNC(=O)C[C@H]1CC[C@H]2[C@H](COc3ccc(NC(C)=O)cc3C(=O)N2C)O1	none
C[C@@H]1CCCCO[C@@H](CN(C)Cc2ccccc2)[C@@H](C)CN([C@@H](C)CO)C(=O)c2cc(NC(=O)Nc3ccc(C(F)(F)F)cc3)ccc2O1	none
CCCC(=O)Nc1ccc2c(c1)OC[C@@H](C)N(Cc1cccc(F)c1)C[C@@H](C)[C@H](OC)CN(C)C2=O	Pf Dd2 growth -87.5 (no result: C diff growth)
CO[C@H]1CN(C)C(=O)c2ccc(NS(=O)(=O)c3ccccc3)cc2OC[C@@H](C)N(C(=O)NC(C)C)C[C@H]1C	none
C[C@@H]1CN([C@@H](C)CO)C(=O)c2cc(/C=C/c3ccccc3)cnc2O[C@@H]1CN(C)Cc1ccncc1	none
C[C@@H]1CN([C@H](C)CO)C(=O)c2cccc(NS(=O)(=O)c3ccccc3)c2O[C@@H]1CN(C)C(=O)Nc1cccc2ccccc12	none
C[C@H](CO)N1C[C@H](C)[C@H](CN(C)Cc2ccc3c(c2)OCO3)Oc2cc(C#CCN(C)C)ccc2S1(=O)=O	Pf Dd2 growth inconclusive
COc1cccc(NC(=O)N2[C@H](CO)[C@H](c3ccccc3)[C@H]2CNC(C)C)c1	none
COc1ccc(NC(=O)Nc2ccc3c(c2)C(=O)N([C@@H](C)CO)C[C@H](C)[C@@H](CN(C)C(=O)Cc2ccccc2)OCCCC[C@@H](C)O3)cc1	Pf Dd2 growth -86

Screens deposited in PubChem by Broad Institute.
